# From PubChem BioAssay (NCATS)
# Several values for one entry are separate records, joined by “and”; a condition that tells them apart may be missing. Identical values can stand only once. Records with an inconclusive call do not appear. Entries that show only a call come without a potency. Activity calls are given as the source filed them. Unless noted, the call rests on the fitted dose curve; in most records, active means well fitted curve in the direction sought with a large enough effect; inconclusive means small, poorly fitted or top-dose-only effect, or another doubt; inactive means no such curve, though single readings can be large; an effect the other way counts as inactive or inconclusive.
# Tests used:
# [1] = Primary fluorescence-based thiol-reactive (MSTI) qHTS assay for identification of artifact compounds. (AID 1845221); further: nearly all actives have a fitted effect of over 65% in size; further: potency means the concentration at half of the fitted maximal effect
# Summary of the method: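 MSTI probe at 4 uM final in 2% DMSO/PBS pH 7.4; compounds, 1 h at room temperature in dark. Fluorescence Ex/Em 525/598 nm, normalised to Acetyl-MSTI and MSTI, fitted to 4-parameter Hill.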
# [2] = system: Nanoluciferase (engineered Oplophorus gracilirostris luciferase); assay: Primary Nanoluciferase (NLuc) qHTS assay for identification of artifact compounds. (AID 1845222);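 further: NLuc secreted into diluted conditioned medium of S16 cells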
# Summary of the method: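 qHTS format, against NLuc in S16 cell-conditioned medium. Nano-Glo substrate 1:100 was added after 15 min at room temperature. Luminescence was taken after a further 5 min.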
# [3] = qHTS profiling for inhibitors of Plasmodium falciparum proliferation (AID 504749); further: nearly all actives have a fitted effect of over 60% in size; further: potency means the concentration at half of the fitted maximal effect; details: P. falciparum in erythrocytes, SYBR Green DNA, 72 h
# Summary of the method: (§1)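 P. falciparum-infected erythrocytes (0.3% parasitemia, 2.5% hematocrit) incubated with compound 72 h at 37 C, 5% CO2. Parasite DNA detected by SYBR Green after lysis, overnight at room temperature; normalised to 0.29 uM artemisinin and DMSO.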
# [4] = system: 3D7; assay: as above; details: P. falciparum in erythrocytes, SYBR Green DNA, 72 h; series mostly up to 28.7 µM
# Summary of the method: as §1
# [5] = system: 7G8; assay: as above; details: P. falciparum in erythrocytes, SYBR Green DNA, 72 h; series mostly up to 28.7 µM
# Summary of the method: as §1
# [6] = system: AA1029; assay: as above; details: P. falciparum in erythrocytes, SYBR Green DNA, 72 h; series mostly up to 28.7 µM
# Summary of the method: as §1
# [7] = system: AS120; assay: as above; details: P. falciparum in erythrocytes, SYBR Green DNA, 72 h; series mostly up to 28.7 µM
# Summary of the method: as §1
# [8] = system: ATS189; assay: as above; details: P. falciparum in erythrocytes, SYBR Green DNA, 72 h; series mostly up to 28.7 µM
# Summary of the method: as §1
# [9] = qHTS drug screen for cell cycle checkpoint inhibitors in PARPi-resistant BRCA-mutant ovarian cancer cell lines. (AID 1963452; calls by dose curve); details: PEO1/OlaR viability, CellTiter-Glo luminescence, 96 h, stronger effect = lower value
# Summary of the method: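 PEO1, PEO4 and PEO1/OlaR ovarian cancer cells, 600 per well, exposed 96 h at 37C to a dilution series. Viability read by CellTiter-Glo luminescence, normalized to DMSO and empty wells; activity summarized as Z-AUC.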
# [10] = at 28.7 µM (top of the series), parasite line A
# [11] = at 28.7 µM (top of the series), parasite line B
# [12] = measured here: PEO1 parental Z-AUC
# [13] = at 12.8 µM (top of the series), parasite line A
# [14] = at 12.8 µM (top of the series), parasite line B
smiles,measurement,setting,value
Nc1nc2c(ncn2CCC(CO)CO)c(=O)[nH]1,Potency,[1],inactive
same,outcome,[2],inactive
same,"activity, negative = inhibition",[3]; [10],3.65% (inactive)
same,"activity, negative = inhibition",[3]; [11],-4.23% (inactive)
same,Potency,[4],inactive
same,Potency,[5],inactive
same,Potency,[6],inactive
same,Potency,[7],inactive
same,Potency,[8],inactive
Cc1cc(C(C#N)c2ccc(Cl)cc2)c(Cl)cc1NC(=O)c1cc(I)cc(I)c1O (configuration not stated),Potency,[1],inactive
same,outcome,[2],inactive
same,"activity, negative = inhibition",[3]; [10],8.49% (inactive)
same,"activity, negative = inhibition",[3]; [11],7.42% (inactive)
same,Potency,[4],inactive
same,Potency,[6],inactive
same,Potency,[7],inactive
same,Potency,[8],inactive
Cc1cc(N)c2ccccc2[n+]1CCCCCCCCCC[n+]1c(C)cc(N)c2ccccc21,Potency,[1],inactive
same,outcome,[2],inactive
same,Potency,[3]; parasite line B,14.1 µM (active)
same,Potency,[4],0.708 µM (active)
same,Potency,[5],0.0355 µM (active)
same,Potency,[6],0.316 µM (active)
same,Potency,[7],7.94 µM (active)
same,Potency,[8],0.316 µM (active)
CCCCc1ncc(/C=C(\Cc2cccs2)C(=O)O)n1Cc1ccc(C(=O)O)cc1,Potency,[1],inactive
same,outcome,[2],inactive
same,"activity, negative = inhibition",[3]; [10],6.94% (inactive)
same,"activity, negative = inhibition",[3]; [11],4.94% (inactive)
same,Potency,[4],inactive
same,Potency,[5],inactive
same,Potency,[6],inactive
same,Potency,[7],inactive
same,Potency,[8],inactive
O=C1Nc2ccc(Cl)cc2[C@@](C#CC2CC2)(C(F)(F)F)O1,Potency,[1],inactive
same,outcome,[2],inactive
same,Z-AUC,[9],-0.995 (inactive) and -0.662 (inactive)
same,Z-AUC,[9]; [12],-0.432 and 0.539
same,Z-AUC,[9]; measured here: PEO4 Z-AUC,-0.62 and -0.612
OCC(O)CN1CCN(c2ccccc2)CC1 (configuration not stated),Potency,[1],inactive
same,outcome,[2],inactive
same,"activity, negative = inhibition",[3]; [10],5.92% (inactive)
same,"activity, negative = inhibition",[3]; [11],10.4% (inactive)
same,Potency,[4],inactive
same,Potency,[5],inactive
same,Potency,[6],inactive
same,Potency,[7],inactive
same,Potency,[8],inactive
C[C@@H]1C[C@H]2[C@@H]3C[C@H](F)C4=CC(=O)C=C[C@]4(C)[C@@]3(F)[C@@H](O)C[C@]2(C)[C@@]1(O)C(=O)CO,Potency,[1],inactive
same,outcome,[2],inactive
CC(C(O)c1ccc(O)cc1)N1CCC(Cc2ccccc2)CC1 (configuration not stated),Potency,[1],inactive
same,outcome,[2],inactive
same,Potency,[5],8.91 µM (active)
same,Potency,[7],8.91 µM (active)
same,Potency,[8],11.2 µM (active)
CC(C)c1c(C(=O)Nc2ccccc2)c(-c2ccccc2)c(-c2ccc(F)cc2)n1CC[C@@H](O)C[C@@H](O)CC(=O)O,Potency,[1],inactive
same,outcome,[2],inactive
same,Z-AUC,[9],-0.739 (inactive)
same,Z-AUC,[9]; [12],-0.99
same,Z-AUC,[9]; measured here: PEO4 Z-AUC,-1.27
CC(C)(O)c1ccccc1CC[C@@H](SCC1(CC(=O)O)CC1)c1cccc(/C=C/c2ccc3ccc(Cl)cc3n2)c1,Potency,[1],inactive
same,outcome,[2],inactive
COc1ccc2cc1Oc1ccc(cc1)C[C@H]1c3c(cc4c(c3Oc3cc5c(cc3OC)CCN(C)[C@@H]5C2)OCO4)CCN1C,Potency,[1],inactive
same,outcome,[2],inactive
c1ccc(CN(CC2=NCCN2)c2ccccc2)cc1,Potency,[1],inactive
same,outcome,[2],inactive
same,"activity, negative = inhibition",[3]; [10],-1.61% (inactive)
same,"activity, negative = inhibition",[3]; [11],-1.95% (inactive)
same,Potency,[4],inactive
same,Potency,[5],4.47 µM (active)
CC(C)(C)C(=O)C(Oc1ccc(Cl)cc1)n1ccnc1 (configuration not stated),Potency,[1],inactive
same,outcome,[2],inactive
same,Potency,[4],10 µM (active)
same,Potency,[5],7.94 µM (active)
same,Potency,[7],10 µM (active)
same,Potency,[8],8.91 µM (active)
CCOC(CN1CCN(CC(C)C(=O)c2ccccc2)CC1)c1ccccc1 (configuration not stated),outcome,[2],inactive
same,"activity, negative = inhibition",[3]; [10],2.77% (inactive)
same,"activity, negative = inhibition",[3]; [11],3.94% (inactive)
same,Potency,[4],inactive
same,Potency,[5],11.2 µM (active)
same,Potency,[7],inactive
CN1CCOC(c2ccccc2)c2ccccc2C1 (configuration not stated),Potency,[1],inactive
same,outcome,[2],inactive
O=c1[nH]cnc2c1ncn2[C@@H]1O[C@H](CO)[C@@H](O)[C@H]1O,Potency,[1],inactive
same,outcome,[2],inactive
CCOC(=O)[C@H](CCc1ccccc1)N[C@@H](C)C(=O)N1C(=O)N(C)C[C@H]1C(=O)O,Potency,[1],inactive
same,outcome,[2],inactive
same,"activity, negative = inhibition",[3]; [10],8.56% (inactive)
same,"activity, negative = inhibition",[3]; [11],16.1% (inactive)
same,Potency,[4],inactive
same,Potency,[5],inactive
same,Potency,[6],inactive
same,Potency,[7],inactive
same,Potency,[8],inactive
CC(=O)NC(Cc1ccccc1)C(=O)O (configuration not stated),Potency,[1],11.2 µM (active)
same,outcome,[2],inactive
same,"activity, negative = inhibition",[3]; [10],3.68% (inactive)
same,"activity, negative = inhibition",[3]; [11],2.97% (inactive)
same,Potency,[4],inactive
same,Potency,[5],inactive
same,Potency,[6],inactive
same,Potency,[7],inactive
same,Potency,[8],inactive
CC(C)(C(=O)O)c1ccc(C(O)CCCN2CCC(C(O)(c3ccccc3)c3ccccc3)CC2)cc1 (configuration not stated),Potency,[1],inactive
same,outcome,[2],inactive
Cc1cccc(Nc2cc(Cl)nc(SCC(=O)O)n2)c1C,Potency,[1],inactive
same,"activity, negative = inhibition",[3]; [10],11.5% (inactive)
same,"activity, negative = inhibition",[3]; [11],13.9% (inactive)
same,Potency,[4],inactive
same,Potency,[5],inactive
same,Potency,[6],inactive
same,Potency,[7],inactive
same,Potency,[8],inactive
CCOc1ccc2ccccc2c1C(=O)N[C@@H]1C(=O)N2[C@@H]1SC(C)(C)[C@@H]2C(=O)O,Potency,[1],inactive
same,outcome,[2],inactive
same,"activity, negative = inhibition",[3]; [13],11.5% (inactive)
same,"activity, negative = inhibition",[3]; [14],-19.5% (inactive)
same,Potency,[4],inactive
same,Potency,[5],inactive
same,Potency,[6],inactive
same,Potency,[7],inactive
same,Potency,[8],inactive
CCOc1nc2cccc(C(=O)O)c2n1Cc1ccc(-c2ccccc2-c2nn[nH]n2)cc1,Potency,[1],inactive
same,"activity, negative = inhibition",[3]; [10],-6.01% (inactive)
same,"activity, negative = inhibition",[3]; [11],-13.6% (inactive)
same,Potency,[4],inactive
same,Potency,[5],8.91 µM (active)
same,Potency,[8],inactive
COc1ccc(Cl)cc1C(=O)NCCc1ccc(S(=O)(=O)NC(=O)NC2CCCCC2)cc1,Potency,[1],inactive
same,"activity, negative = inhibition",[3]; [10],10.8% (inactive)
same,"activity, negative = inhibition",[3]; [11],8.21% (inactive)
same,Potency,[4],inactive
same,Potency,[5],inactive
same,Potency,[6],inactive
same,Potency,[7],inactive
same,Potency,[8],inactive
CCN(CC)C(=O)Nc1ccc(OCC(O)CNC(C)(C)C)c(C(C)=O)c1 (configuration not stated),Potency,[1],inactive
same,outcome,[2],inactive
COc1ccc2[nH]c(S(=O)Cc3ncc(C)c(OC)c3C)nc2n1 (configuration not stated),Potency,[1],inactive
same,outcome,[2],inactive
same,Z-AUC,[9],-1.06 (inactive)
same,Z-AUC,[9]; [12],-0.26
same,Z-AUC,[9]; measured here: PEO4 Z-AUC,0.544
same,Potency,[3]; parasite line B,10 µM (active)
same,Potency,[4],10 µM (active)
same,Potency,[5],11.2 µM (active)
same,Potency,[7],8.91 µM (active)
COc1ccc2c(c1)C(=O)N(CCc1ccc(S(=O)(=O)NC(=O)NC3CCCCC3)cc1)C(=O)C2(C)C,Potency,[1],inactive
same,outcome,[2],inactive
same,"activity, negative = inhibition",[3]; [13],4.32% (inactive)
same,"activity, negative = inhibition",[3]; [14],-5.51% (inactive)
same,Potency,[4],inactive
same,Potency,[5],inactive
same,Potency,[6],inactive
same,Potency,[7],inactive
same,Potency,[8],inactive
